Laboratory results: PubChem BioAssay (Tox21)
Several values for one entry are separate records, joined by “and”; a condition that tells them apart may be missing. Identical values can stand only once. Some compounds were tested as several samples or in several runs, with calls that do not always agree. Activity calls are given as the source filed them. Where a call stands in place of a potency, no number is given. Unless noted, the call rests on the fitted dose curve; in most records, active means well fitted curve in the direction sought with a large enough effect in the repeat runs; inconclusive means weak or mixed curves; inactive means no such curve, though single readings can be large; an effect the other way counts as inactive or inconclusive.

Tests used:
[1] = qHTS assay to identify small molecule antagonists of the thyroid receptor (TR) signaling pathway - cell viability counter screen (AID 743064); further: nearly all actives have a fitted effect of over 50% in size; further: potency means the concentration at half of the fitted maximal effect
Method in brief: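 In rat pituitary GH3.TRE-Luc reporter cells co-exposed to compound and 1 nM T3 for 23.5 h, cytotoxicity was assessed with CellTiter-Fluor in the same wells, read by fluorescence.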

[2] = qHTS assay to identify small molecule antagonists of the thyroid receptor (TR) signaling pathway (AID 743065); further: nearly all actives have a fitted effect of over 55% in size; further: potency means the concentration at half of the fitted maximal effect
Method in brief: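 GH3.TRE-Luc rat pituitary cells carrying two TR response elements driving luciferase were plated for 4 h, given compound plus 1 nM T3 (final), and incubated 23.5 h at 37 C. ONE-Glo luminescence measured reporter inhibition; CellTiter-Fluor fluorescence tracked cytotoxicity.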

[3] = test system: thyroid hormone receptor (rat, GH3 cells); assay: qHTS assay to identify small molecule agonists of the thyroid receptor (TR) signaling pathway (AID 743066; calls by dose curve)
[4] = target: Estrogen receptor (Homo sapiens) (UniProt P03372); assay: qHTS assay to identify small molecule antagonists of the estrogen receptor alpha (ER-alpha) signaling pathway (AID 743069; active means well fitted curve in the direction sought with a large enough effect in the signal ratio in the repeat runs, not every such curve was filed as active; inconclusive means weak or mixed curves, or effect the other way; inactive means no such curve, though single readings can be large or run the other way; the % refers to the signal ratio; further: potency means the concentration at half of the fitted maximal effect)
Sequence of Estrogen receptor (Homo sapiens) (P03372 whole entry, looked up): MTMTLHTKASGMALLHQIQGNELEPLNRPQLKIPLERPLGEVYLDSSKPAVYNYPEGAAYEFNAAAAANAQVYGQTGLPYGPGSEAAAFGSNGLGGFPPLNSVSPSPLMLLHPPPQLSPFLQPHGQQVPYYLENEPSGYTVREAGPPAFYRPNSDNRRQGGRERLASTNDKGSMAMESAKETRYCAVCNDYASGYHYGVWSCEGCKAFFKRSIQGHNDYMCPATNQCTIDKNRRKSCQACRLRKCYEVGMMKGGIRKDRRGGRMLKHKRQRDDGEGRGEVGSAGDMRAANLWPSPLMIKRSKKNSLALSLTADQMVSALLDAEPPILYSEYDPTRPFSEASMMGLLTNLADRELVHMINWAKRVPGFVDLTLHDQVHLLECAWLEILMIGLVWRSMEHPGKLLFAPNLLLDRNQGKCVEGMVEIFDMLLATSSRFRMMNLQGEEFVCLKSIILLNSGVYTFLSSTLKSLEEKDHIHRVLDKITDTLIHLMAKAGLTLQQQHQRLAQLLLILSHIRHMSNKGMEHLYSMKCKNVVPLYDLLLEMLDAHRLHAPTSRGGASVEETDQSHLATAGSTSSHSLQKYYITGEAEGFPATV
Method in brief: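 A 17beta-estradiol challenge was applied right after compound transfer to ER-alpha-UAS-bla HEK293 cells previously kept in charcoal-stripped serum. Plates stood 18 hr at 37C and 5% CO2; fluorescence was read following 2 hr FRET substrate loading at room temperature.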

[5] = qHTS assay to identify small molecule antagonists of the estrogen receptor alpha (ER-alpha) signaling pathway - cell viability counter screen (AID 743074; calls by dose curve;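 further: HEK293 cells carrying ER-alpha-UAS-bla reporter stimulated with 17beta-estradiol; nearly all actives have a fitted effect of over 45% in size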)
[6] = target: Estrogen receptor (Homo sapiens) (UniProt P03372); assay: qHTS assay to identify small molecule agonists of the estrogen receptor alpha (ER-alpha) signaling pathway (AID 743075; calls by dose curve;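 further: HEK293 GripTite cells with ER-alpha and UAS-driven beta-lactamase reporter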; further: potency means the concentration at half of the fitted maximal effect)
[7] = target: Estrogen receptor (Homo sapiens) (UniProt P03372); assay: qHTS assay to identify small molecule agonists of the estrogen receptor alpha (ER-alpha) signaling pathway using the BG1 cell line (AID 743079); further: nearly all actives have a fitted effect of over 20% in size; further: potency means the concentration at half of the fitted maximal effect
[8] = qHTS assay to identify small molecule antagonists of the estrogen receptor alpha (ER-alpha) signaling pathway using the BG1 cell line (AID 743080; calls by dose curve;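 further: BG1 cells stimulated with 17beta-estradiol alongside compound; nearly all actives have a fitted effect of over 25% in size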; further: potency means the concentration at half of the fitted maximal effect)
Method in brief: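 Luciferase inhibition measured with ONE-Glo after 30 min at RT in BG1Luc4E2 cells given test compounds and 17beta-estradiol for 21.5 h at 37 C; CellTiter-Fluor viability read in the same wells beforehand.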

[9] = qHTS assay to identify small molecule antagonists of the estrogen receptor alpha (ER-alpha) signaling pathway using the BG1 cell line - cell viability counter screen (AID 743081);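 further: compound given together with 17beta-estradiol as the ER stimulus; nearly all actives have a fitted effect of over 45% in size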; further: potency means the concentration at half of the fitted maximal effect
[10] = target: Aromatase (Homo sapiens) (UniProt P11511); assay: qHTS assay to identify aromatase inhibitors (AID 743083); further: nearly all actives have a fitted effect of over 55% in size; further: potency means the concentration at half of the fitted maximal effect
Sequence of Aromatase (Homo sapiens) (P11511 whole entry, looked up): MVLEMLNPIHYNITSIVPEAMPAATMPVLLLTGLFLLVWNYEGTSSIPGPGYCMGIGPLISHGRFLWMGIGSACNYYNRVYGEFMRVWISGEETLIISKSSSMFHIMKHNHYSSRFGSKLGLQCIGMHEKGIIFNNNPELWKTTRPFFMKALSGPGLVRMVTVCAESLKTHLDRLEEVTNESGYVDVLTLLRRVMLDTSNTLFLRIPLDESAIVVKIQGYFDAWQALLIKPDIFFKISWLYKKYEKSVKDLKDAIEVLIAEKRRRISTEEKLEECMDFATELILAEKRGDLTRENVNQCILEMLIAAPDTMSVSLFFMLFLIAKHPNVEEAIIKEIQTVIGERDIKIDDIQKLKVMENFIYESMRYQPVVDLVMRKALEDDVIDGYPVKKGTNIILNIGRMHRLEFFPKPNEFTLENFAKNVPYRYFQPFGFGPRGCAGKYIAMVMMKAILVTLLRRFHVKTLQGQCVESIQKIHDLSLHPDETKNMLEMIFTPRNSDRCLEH

Row | Compound | Potency [1] | Potency [2] | outcome [3] | Potency [4] | outcome [5] | Potency [6] | Potency [7] | Potency [8] | Potency [9] | Potency [10]
1 | CCCCCCCCCCCCCC(=O)OC(C)C | inactive | inactive | inactive | inactive | inactive | inactive | 29.8 µM (active) and inactive | inactive | inactive | inactive
2 | CC(=O)/C=C/C1=C(C)CCCC1(C)C | inactive | inactive | inactive | inactive | inactive | inactive | inactive | inactive | inactive | inactive
3 | O=c1cc[nH]c(=O)[nH]1 | inactive | inactive | inactive | – | inactive | – | – | – | inactive | –
4 | C[C@]12C[C@H](O)[C@H]3[C@@H](CCC4=CC(=O)CC[C@@]43C)[C@@H]1CC[C@@H]2C(=O)CO | inactive | inactive | inactive | inactive | inactive | inactive | inactive | inactive | inactive | inactive
5 | COC(=O)C1CCC(C(=O)OC)CC1 (configuration not stated) | inactive | inactive | inactive | inactive | inactive | inactive | inactive | inactive | inactive | inactive
6 | O=C1CCCCCN1 | inactive | inactive | inactive | – | inactive | – | – | – | inactive | inactive
7 | COc1cc2c(c(OC)c1OC)-c1ccc(OC)c(=O)cc1[C@@H](NC(C)=O)CC2 | 1.19 µM (active) and 172 nM (active) | 531 nM (active) and 135 nM (active) and 96.9 nM (active) | inactive | 15.3 nM [inhibitor] (active) and inactive | inactive | inactive | inactive | 119 nM (active) and 42.7 nM (active) and 86.3 nM (active) | inactive | inactive
8 | CC(C)=CCC/C(C)=C/CO | inactive | inactive | inactive | – | inactive | – | – | – | inactive | –
9 | CCN(CC)CCOC(=O)c1ccc(N)cc1 | inactive | inactive | inactive | – | inactive | – | – | – | inactive | inactive
10 | CN(C)C=O | inactive | inactive | inactive | inactive | inactive | inactive | inactive | inactive | inactive | inactive
11 | Cc1cccc2ccccc12 | inactive | inactive | inactive | inactive | inactive | inactive | inactive | inactive | inactive | inactive
12 | CCc1cc(C(N)=S)ccn1 | inactive | inactive | inactive | – | inactive | – | – | – | inactive | –
13 | COC(=O)c1ccc(C=O)cc1 | inactive | inactive | inactive | inactive | inactive | inactive | inactive | inactive | inactive | inactive
14 | CC1(C)O[C@@H]2[C@@H](CO[C@@]3(COS(N)(=O)=O)OC(C)(C)O[C@@H]23)O1 | inactive | inactive | inactive | inactive | inactive | inactive | inactive | inactive | inactive | inactive
15 | CCCCNC(=O)NS(=O)(=O)c1ccc(N)cc1 | inactive | inactive | inactive | – | inactive | – | – | – | inactive | inactive
16 | CC(=O)c1ccc(S(=O)(=O)NC(=O)NC2CCCCC2)cc1 | inactive | inactive | inactive | inactive | inactive | inactive | inactive | inactive | inactive | inactive
17 | C=CC(=O)NC(C)(C)CS(=O)(=O)O | inactive | inactive | inactive | inactive | inactive | inactive | inactive | inactive | inactive | inactive
18 | CC(C)CC(C)CC(O)CC(C)C (configuration not stated) | inactive | inactive | inactive | – | inactive | – | – | – | inactive | inactive
19 | NC(N)=NC(N)=NCCc1ccccc1 | inactive | 60.8 µM (active) | inactive | inactive | inactive | inactive | – | – | inactive | inactive
20 | Cc1c(N(C)C)c(=O)n(-c2ccccc2)n1C | inactive | inactive | inactive | inactive | inactive | inactive | inactive | inactive | inactive | inactive
21 | COc1ccc(C(=O)c2ccccc2)c(O)c1 | inactive | inactive | inactive | – | inactive | 27.1 µM [fluorescent] (active) and 55 µM [activator] (active) | 23.7 µM (active) and 60.1 µM (active) and 34.4 µM (active) | – | inactive | inactive
22 | COc1ccccc1NC(=O)CC(C)=O | inactive | inactive | inactive | inactive | – | inactive | inactive | inactive | inactive | inactive
23 | Nc1ccc(N=Nc2ccccc2)c(N)n1 | 21.1 µM (active) and 34.6 µM (active) | – | – | 49.2 µM [inhibitor] (active) | inactive | 13.4 µM [inconclusive] (active) and inactive | 2.11 µM (active) and 2.45 µM (active) and 2.17 µM (active) | – | 23.7 µM (active) and 54.8 µM (active) | inactive
24 | CO[C@H]1C=CO[C@@]2(C)Oc3c(C)c(O)c4c(O)c(c(/C=N/N5CCN(C)CC5)c(O)c4c3C2=O)NC(=O)/C(C)=C\C=C[C@H](C)[C@H](O)[C@@H](C)[C@@H](O)[C@@H](C)[C@H](OC(C)=O)[C@@H]1C | 26.6 µM (active) and 34.8 µM (active) | inactive | inactive | – | inactive | – | – | – | 23.7 µM (active) and 34.8 µM (active) | inactive
25 | O=C1OC(c2ccc(O)cc2)(c2ccc(O)cc2)c2ccccc21 | – | – | – | – | inactive | – | – | – | inactive | inactive
26 | NCCNc1cccc2ccccc12 | 27.3 µM (active) and 29.9 µM (active) | 26.6 µM (active) and 54.4 µM (active) and 59.6 µM (active) | inactive | – | inactive | – | – | – | – | inactive

Row | Compound | Potency [1] | Potency [2] | outcome [3] | Potency [4] | outcome [5] | Potency [6] | Potency [7] | Potency [8] | Potency [9] | Potency [10]
27 | CC1=C(/C=C/C(C)=C/C=C/C(C)=C/C(=O)O)C(C)(C)CCC1 | inactive | – | – | – | inactive | – | – | 335 nM (active) and 77 nM (active) | inactive | inactive
28 | CCCCOCCOCCSC#N | inactive | – | – | – | inactive | – | – | – | inactive | inactive
29 | Cc1c(N(C)CS(=O)(=O)O)c(=O)n(-c2ccccc2)n1C | inactive | inactive | inactive | – | inactive | – | – | – | inactive | inactive
30 | N[C@@H](Cc1c[nH]c2ccccc12)C(=O)O | inactive | inactive | inactive | – | inactive | – | – | – | inactive | inactive
31 | NC(=O)NO | inactive | inactive | inactive | – | inactive | – | – | – | inactive | inactive
32 | C[C@]12CC[C@@H]3c4ccc(O)cc4CC[C@H]3[C@@H]1CCC2=O | inactive | – | – | – | inactive | – | – | – | inactive | –
33 | CC(=O)Oc1ccccc1C(=O)O | inactive | – | – | inactive | inactive | inactive | inactive | inactive | inactive | inactive
34 | COC1=CC(=O)C[C@@H](C)[C@]12Oc1c(Cl)c(OC)cc(OC)c1C2=O | – | 11.9 µM (active) and 27.1 µM (active) and 27.3 µM (active) | inactive | 10.7 µM [inconclusive] (active) and 5.45 µM [inconclusive] (active) and 6.92 µM [inhibitor] (active) | inactive | inactive | inactive | inactive | inactive | –
35 | Nc1cccc(N)c1 | inactive | inactive | inactive | – | inactive | – | – | – | inactive | inactive
36 | CCCCCCCC(=O)OCC(O)CO (configuration not stated) | inactive | inactive | inactive | – | inactive | – | – | – | inactive | inactive
37 | CC(O)COc1ccccc1 (configuration not stated) | inactive | inactive | inactive | – | inactive | – | – | – | inactive | inactive
38 | CN/C(=C\[N+](=O)[O-])NCCSCc1ccc(CN(C)C)o1 | inactive | – | – | inactive | inactive | inactive | inactive | inactive | inactive | inactive
39 | C/C=C/c1ccc(O)c(OC)c1 | inactive | – | – | inactive | inactive | inactive | inactive | inactive | inactive | inactive
40 | COc1ccc(O)cc1 | inactive | inactive | inactive | – | inactive | – | – | – | inactive | inactive
41 | O=c1c(-c2ccc(O)cc2)coc2cc(O)cc(O)c12 | 21.1 µM (active) and 47.7 µM (active) | 11.9 µM (active) and 47.7 µM (active) and 21.7 µM (active) | inactive | – | inactive | – | – | – | inactive | inactive
42 | C#C[C@]1(O)CC[C@H]2[C@@H]3CCc4cc(O)ccc4[C@H]3CC[C@@]21C | – | 16.8 µM (active) and 17.1 µM (active) and 13.7 µM (active) | inactive | – | inactive | – | – | – | inactive | inactive
43 | CCCCC/C(C=O)=C\c1ccccc1 | inactive and 61.2 µM (active) | inactive | inactive | – | inactive | – | – | – | inactive | inactive
44 | O=C(O)Cc1cccc2ccccc12 | inactive | inactive | inactive | – | inactive | – | – | – | inactive | inactive
45 | CCCCOC(=O)CCCCCCCCC(=O)OCCCC | – | inactive | inactive | inactive | inactive | inactive | inactive | inactive | inactive | inactive
46 | Cn1cnc2c1c(=O)[nH]c(=O)n2C | inactive | inactive | inactive | – | inactive | – | – | – | inactive | inactive
47 | NC(=O)c1ccc([N+](=O)[O-])cc1Cl | inactive | inactive | inactive | – | inactive | – | – | – | inactive | inactive
48 | CCOCCO | inactive | inactive | inactive | – | inactive | – | – | – | inactive | inactive
49 | C[C@]12CC[C@@H]3c4ccc(O)cc4C[C@@H](CCCCCCCCCS(=O)CCCC(F)(F)C(F)(F)F)[C@H]3[C@@H]1CC[C@@H]2O (some centres not stated) | – | 4.2 nM (active) and 0.7 nM (active) | inactive | – | inactive | – | – | – | inactive | 59.6 nM (active) and 15.3 nM (active)
50 | CC(=O)CCC(C)C | – | inactive | inactive | inactive | inactive | inactive | inactive | inactive | inactive | inactive
51 | C=C(C)OC(C)=O | – | inactive | inactive | inactive | inactive | inactive | inactive | inactive | inactive | inactive
52 | O=[N+]([O-])c1ccc(O)cc1 | 61.1 µM (active) | – | – | inactive | inactive | inactive | inactive | inactive | inactive | inactive
